# Data published in PubChem BioAssay AID1210 (NMMLSC, 2008).
# Active and inactive are the calls of the source.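 The calls were made as follows: active = blocks over 70% of labeled estradiol binding at 10 µM, or over a set limit at 100 nM; inactive = the rest.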
# Biological target: Estrogen receptor beta (Homo sapiens) (UniProt Q92731)
# Assay: displacement of fluorescent estrogen from ERbeta – cell-based, Cos7 ERbeta-GFP, flow cytometry, primary screen (AID 1210);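 also: 0% = DMSO vehicle wells and 100% = complete loss of labeled estradiol signal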
# Settings: fluorescent estrogen binding, stronger effect = higher value
# [1] = ligand binding inhibition, at 0.1 µM
# Estrogen receptor beta (Homo sapiens), sequence (Q92731 whole entry, looked up): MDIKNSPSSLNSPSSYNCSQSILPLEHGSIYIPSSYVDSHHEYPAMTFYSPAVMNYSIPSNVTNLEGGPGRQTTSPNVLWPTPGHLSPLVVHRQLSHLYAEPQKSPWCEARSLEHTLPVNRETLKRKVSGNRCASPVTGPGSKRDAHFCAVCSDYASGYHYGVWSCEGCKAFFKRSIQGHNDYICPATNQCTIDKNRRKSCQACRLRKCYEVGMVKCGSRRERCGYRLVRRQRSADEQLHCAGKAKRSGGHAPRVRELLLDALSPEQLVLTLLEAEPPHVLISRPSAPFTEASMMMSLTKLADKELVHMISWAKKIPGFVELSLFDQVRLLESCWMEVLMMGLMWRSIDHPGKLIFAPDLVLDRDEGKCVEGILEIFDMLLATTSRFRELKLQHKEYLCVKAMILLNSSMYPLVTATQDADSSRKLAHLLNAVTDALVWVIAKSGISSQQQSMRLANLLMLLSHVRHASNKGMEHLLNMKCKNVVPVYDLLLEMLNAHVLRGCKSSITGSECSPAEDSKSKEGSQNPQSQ
SMILES,inhibition (at 10 µM),inhibition [1] [%]
COc1cc(C2CC(=O)c3c(ccc4ccccc34)N2)ccc1O (centres undefined),47% (inactive),14
CCOC(=O)Cc1cc(=O)n2[nH]c(-c3ccc(C)cc3)cc2n1,19% (inactive),15
Oc1ccc(-c2cn3cc(C(F)(F)F)ccc3n2)cc1,41% (inactive),10
O=c1cc(-c2ccco2)oc2c1ccc1ccccc12,49% (inactive),22
O=C(Nc1ccc(N2CCCC2)cc1)C(c1ccccc1)c1ccccc1,69% (inactive),19
Cc1nc2ccc(C(=O)O)cc2[nH]1,31% (inactive),47
CCOc1cccc2cc(-c3nnc(NCc4ccco4)s3)c(=O)oc12,26% (inactive),28
Cc1nnc(NC(=O)CSc2nc3c(c(=O)n2CCc2ccccc2)SC(C)C3)s1 (centres undefined),45% (inactive),34
COc1ccc2c(c1)c(=O)oc1cc(OCC(=O)N3CCC(C)CC3)ccc12,52% (inactive),35
Cc1cc(=O)[nH]c(SCC(=O)NCc2ccco2)n1,59% (inactive),3
Cc1ccc(OCc2ccoc2C(=O)O)cc1C,0% (inactive),8
O=C(COC(=O)c1ccccc1)NCc1ccco1,67% (inactive),16
CCn1c2ccccc2c2cc(NC(=O)CSc3nnc(-c4ccc(OC)cc4)n3N)ccc21,57% (inactive),24
CC1=C(SCCC#N)S/C(=C2\SC(C)=C(SCCC#N)S2)S1,49% (inactive),11
Nc1ccc(/C=C/C(=O)c2ccco2)cc1,0% (inactive),37
O=C(Oc1cccc(-c2cnc3ccccc3n2)c1)c1ccco1,9% (inactive),4
COc1ccc(C2CC(c3cccs3)=NN2c2ccc(C=O)cc2)cc1 (centres undefined),42% (inactive),29
COc1ccc(-c2nnc(SCC(=O)/C(C#N)=C(\C)N)o2)cc1,36% (inactive),13
O=C(Nc1ccccc1[N+](=O)[O-])C1=C(O)CCn2c1nc1ccccc12,37% (inactive),46
C1=C(N2CCOCC2)/C(=C/c2nc3ccccc3[nH]2)CC1,26% (inactive),20
Cc1ccc(-n2c(SCC(=O)NNC(=S)Nc3ccccc3)nc3ccccc3c2=O)cc1,34% (inactive),4

SMILES,inhibition (at 10 µM),inhibition [1] [%]
COc1cccc(NS(=O)(=O)c2ccc3c(c2)C2C=CCC2C(c2ccc(C(=O)O)cc2)N3)c1 (centres undefined),0% (inactive),9
COc1ccc(CCn2c(SCC(=O)Nc3cc(C)on3)nc3ccsc3c2=O)cc1OC,66% (inactive),18
CCCCCc1nnc(NC(=O)Cc2cccs2)s1,18% (inactive),5
O=S(=O)(c1cccc(-c2cn3cccnc3n2)c1)N1CCCCCC1,14% (inactive),17
C=CCn1c(COc2ccccc2F)nnc1SCC(=O)NC(=O)NCc1ccco1,24% (inactive),2
COc1ccc(OC)c(C(=O)CSc2nnc(-c3ccc(OC)c(OC)c3)o2)c1,49% (inactive),12
CC(=O)NC12CC3CC(C1)CC(C(=O)OCC(=O)Nc1ncc(Cl)c(C)c1Cl)(C3)C2,12% (inactive),3
O=C1c2ccccc2NC(c2ccc(O)cc2)N1/N=C/c1ccc(O)cc1 (centres undefined),71% (active),1
N=c1c(C(=O)NCc2ccc(F)cc2)cc2c(=O)n3ccccc3nc2n1Cc1cccnc1,30% (inactive),34
CCOc1[nH]c(/N=C/c2ccco2)c(C#N)c1C#N,35% (inactive),15
C1CCC(c2nn3c(-c4n[nH]c5c4CCC5)nnc3s2)CC1,61% (inactive),19
COc1cc(NC(=O)COc2ccc(-n3cnnn3)cc2)c(OC)cc1Cl,61% (inactive),17
Cc1ccc(S(=O)(=O)NCCn2c(C)cc3ccccc32)cc1,23% (inactive),18
Cc1ccccc1NC(=O)CSc1nnc(-c2ccco2)c(-c2ccco2)n1,31% (inactive),27
Oc1ccc(/C=N/n2c(-c3ccco3)csc2=Nc2cccnc2)c(O)c1,20% (inactive),18
COc1cc(CCC(=O)OCC(=O)Nc2ncc(Cl)cc2Cl)cc(OC)c1OC,52% (inactive),8
O=S(=O)(NCC(O)COCc1ccco1)c1cccs1 (centres undefined),12% (inactive),20
CC1(C)N=C(N)N=C(N)N1c1ccc(C(=O)O)cc1,22% (inactive),11
COc1ccc(C2C=C(c3ccc(Cl)cc3)Nc3nc(NC(C)=O)nn32)cc1 (centres undefined),16% (inactive),21
CCc1cccc2c(C(=O)Cn3nnc(-c4ccc(OC)c(OC)c4)n3)c[nH]c12,53% (inactive),52
O=c1cc(CSc2nnc(-c3cccs3)n2Cc2ccccc2)nc2sc3ccccc3n12,54% (inactive),26

SMILES,inhibition (at 10 µM),inhibition [1] [%]
COc1cc(C2Nc3c(F)cccc3C3C=CCC32)cc(Br)c1OC (centres undefined),0% (inactive),25
O=C(Cc1cccs1)Nc1ccccn1,39% (inactive),10
CC(=O)N1c2ccc3ccccc3c2C2C=CCC2C1c1ccc(Br)cc1 (centres undefined),8% (inactive),3
CNc1nnc(-c2cc3cc(Cl)ccc3oc2=O)s1,0% (inactive),4
Cc1nc2ccccc2c(=O)n1/N=C/c1c(O)ccc2oc3c(c12)CCCC3,47% (inactive),34
CCc1nc2sc3ccccc3c(=O)c2c(=O)n1Cc1ccco1,46% (active),66
Nc1ncnc2c1ncn2C1CCC(CO)C(O)C1 (centres undefined),48% (active),69
CC(C)CC(=O)Nc1ccc(C(=O)COc2ccc(-c3nnco3)cc2)cc1,44% (inactive),49
NC(=O)c1cccc2c1C(=O)N(C1CCCCC1)C2,3% (inactive),4
O=C(NCc1ccco1)c1cc2c(s1)CSC2,32% (inactive),12
COc1ccccc1-c1nnc2n1N=C(c1ccc(O)c(O)c1)CS2,69% (inactive),21
Cc1occc1C(=O)NCc1cccc(CNC(=O)c2ccoc2C)c1,2% (inactive),10
Cc1ccc(NC(=O)CSc2nc3ccccc3c3nc4ccccc4n23)cc1,59% (inactive),7
C=CCSC1=N/C(=C\C=C\c2ccco2)C(=O)S1,24% (inactive),1
O=C(CNc1ccccc1)N/N=C/c1cn(-c2ccccc2)nc1-c1ccccc1,53% (inactive),48
CC(=O)c1ccc2c(c1)C1C=CCC1C(c1ccc(S(=O)(=O)N3CCOCC3)cc1)N2 (centres undefined),78% (active),17
COc1cccc(C2Nc3c(F)cc(Br)cc3C3C=CCC32)c1OC (centres undefined),40% (active),74
CCCOc1ccc(-c2nn(-c3ccccc3)cc2/C=C2\SC(N)=NC2=O)cc1,36% (inactive),19
O=C(COC(=O)CC1CCCC1)Nc1cc2c(cc1Cl)C(=O)c1ccccc1C2=O,47% (inactive),15
CCOC(=O)CSc1nn(C)c(=S)s1,47% (active),72
COc1ccc2c(c1)c1nc3ccccc3nc1n2CCCN1C(=O)c2ccccc2C1=O,49% (inactive),18

SMILES,inhibition (at 10 µM),inhibition [1] [%]
CC1(C)CC(=O)C2=C(C1)OC(c1ccc(O)cc1)C(C#N)=C2N (centres undefined),47% (inactive),49
CCN(c1ccccc1)S(=O)(=O)c1cc(C(=O)O)ccc1C,2% (inactive),13
O=C(CCCn1c(=S)[nH]c2cc3c(cc2c1=O)OCO3)N1CCN(c2ccc(Cl)cc2)CC1,0% (inactive),56
CN(C)C(=O)c1ccc2c(c1)C1C3CCC(C3)C1C(c1ccccc1)N2 (centres undefined),0% (inactive),51
Cc1cc(N)ccc1N=Nc1c(C)n(C)n(-c2ccccc2)c1=O,15% (inactive),31
CN(C(=S)Nc1cccnc1)c1ccc(O)cc1,14% (inactive),54
COCc1cc(=O)n2c(-c3ccc(C)cc3)n[nH]c2n1,12% (inactive),39
O=C(COC(=O)CCC(=O)c1cccs1)NCc1ccco1,54% (inactive),12
COc1ccc(NC(=O)C(NC(=O)c2ccc(=O)[nH]c2)c2ccc(C)cc2)cc1 (centres undefined),52% (inactive),12
CCCCNS(=O)(=O)c1ccc(NC(=O)C(Sc2ccccc2)c2ccccc2)cc1 (centres undefined),41% (inactive),14
CC(Cc1ccc(O)c(O)c1)C(C)Cc1ccc(O)c(O)c1 (centres undefined),65% (inactive),18
COc1ccc(Cl)cc1NC(=O)c1ocnc1C,50% (inactive),3
COc1cc2c3c(c1)/C(=C1/SC(NC(C)=O)=NC1=O)C(=O)N3C(C)(C)C=C2C,37% (inactive),4
CCCNCC1COc2ccccc2O1 (centres undefined),51% (inactive),41
Oc1ccc(-c2[nH]nc(-c3ccccc3)c2-c2nc3ccccc3[nH]2)cc1,33% (inactive),21
Cc1ccc(N=Cc2c(O)n(-c3ccc4c(c3)OCO4)c(=O)c3ccccc23)cc1,15% (inactive),21
O=c1oc2ccccc2cc1-c1ccc(O)cc1,58% (inactive),3
COc1ccc2nc3oc(C(=O)N4CCN(c5cccc(C(F)(F)F)c5)CC4)cc3cc2c1,24% (inactive),47
COc1ccc(-c2ccc(-c3noc(-c4cccs4)n3)c(OC)n2)cc1,63% (inactive),20
